Our source for the Percent Effect values is ChEMBL document CHEMBL3988442, “University of Dundee, Small-Polar-MMV Screening Library” (2021).

Set-up in all cases: scale not given: direction of the effect not stated beside the values
In test [1] the target is Protein translocase subunit SecA (Escherichia coli (strain K12)) (UniProt P10408). As to the kind of experiment: Assay to Identify E. coli SecA ATPase Inhibitors. The following applies: 30 µM. It counts as functional.
Test [2] concerns the target T1, Ubiquitin-activating enzyme e1, putative (Leishmania donovani (strain BPK282A1)) (UniProt E9BSI1).
T1 sequence (whole entry): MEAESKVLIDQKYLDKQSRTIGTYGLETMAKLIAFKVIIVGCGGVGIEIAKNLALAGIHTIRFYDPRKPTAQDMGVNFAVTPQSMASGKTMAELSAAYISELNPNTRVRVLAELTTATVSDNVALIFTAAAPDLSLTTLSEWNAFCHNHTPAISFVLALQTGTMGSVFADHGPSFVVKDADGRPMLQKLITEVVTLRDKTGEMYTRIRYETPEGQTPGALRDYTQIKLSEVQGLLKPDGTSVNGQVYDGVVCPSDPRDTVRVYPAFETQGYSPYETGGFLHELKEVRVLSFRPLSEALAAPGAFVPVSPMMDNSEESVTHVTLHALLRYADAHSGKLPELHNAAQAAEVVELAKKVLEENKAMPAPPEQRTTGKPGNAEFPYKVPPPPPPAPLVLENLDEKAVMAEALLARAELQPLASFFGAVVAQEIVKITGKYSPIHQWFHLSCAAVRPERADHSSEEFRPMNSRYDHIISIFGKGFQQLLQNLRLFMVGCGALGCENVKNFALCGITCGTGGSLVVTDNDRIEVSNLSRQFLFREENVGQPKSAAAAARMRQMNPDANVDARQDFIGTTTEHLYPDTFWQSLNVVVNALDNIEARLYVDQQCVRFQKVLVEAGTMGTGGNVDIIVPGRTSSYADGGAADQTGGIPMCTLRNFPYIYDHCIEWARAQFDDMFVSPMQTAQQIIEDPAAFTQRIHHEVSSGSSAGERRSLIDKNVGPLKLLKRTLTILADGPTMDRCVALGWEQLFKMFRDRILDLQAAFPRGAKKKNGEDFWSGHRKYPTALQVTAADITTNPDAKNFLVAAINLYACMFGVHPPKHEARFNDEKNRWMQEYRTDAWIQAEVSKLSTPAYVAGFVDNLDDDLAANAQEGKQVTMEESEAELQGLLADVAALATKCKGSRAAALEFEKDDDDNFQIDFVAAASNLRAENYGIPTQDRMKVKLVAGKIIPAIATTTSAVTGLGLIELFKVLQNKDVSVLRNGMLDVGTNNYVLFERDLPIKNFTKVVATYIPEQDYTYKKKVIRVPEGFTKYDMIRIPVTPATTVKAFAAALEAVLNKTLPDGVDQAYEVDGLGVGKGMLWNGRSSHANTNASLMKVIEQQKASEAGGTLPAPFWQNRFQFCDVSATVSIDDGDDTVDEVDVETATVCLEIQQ
Kind of test: Leishmania donovani Ubiquitin Activating Enzyme (LdE1). It counts as functional. The following applies: 30 µM.

Test [3] concerns the target AMP-activated protein kinase, AMPK (Homo sapiens) (UniProt P54646+O43741+P54619+Q9UGJ0+Q9Y478+Q13131+Q9UGI9). Kind of test: AMP-dependent Kinase enzyme assay. An in vitro enzyme assay that detects ADP turnover that is directly proportional to AMPK activity. This uses naive AMPK that is activated during the assay with MK-8722. It is filed as functional. The following applies: 30 µM.

The target in test [4] is Sialic acid-binding Ig-like lectin 9 (Homo sapiens) (UniProt Q9Y336). Kind of test: Hs-Siglec9 ALPHAscreen SOP 20170721. As to conditions: 10 µM. A general note: Bead proximity is the source of the signal in Alpha formats.
Chain of Sialic acid-binding Ig-like lectin 9 (Homo sapiens) (Q9Y336 whole entry): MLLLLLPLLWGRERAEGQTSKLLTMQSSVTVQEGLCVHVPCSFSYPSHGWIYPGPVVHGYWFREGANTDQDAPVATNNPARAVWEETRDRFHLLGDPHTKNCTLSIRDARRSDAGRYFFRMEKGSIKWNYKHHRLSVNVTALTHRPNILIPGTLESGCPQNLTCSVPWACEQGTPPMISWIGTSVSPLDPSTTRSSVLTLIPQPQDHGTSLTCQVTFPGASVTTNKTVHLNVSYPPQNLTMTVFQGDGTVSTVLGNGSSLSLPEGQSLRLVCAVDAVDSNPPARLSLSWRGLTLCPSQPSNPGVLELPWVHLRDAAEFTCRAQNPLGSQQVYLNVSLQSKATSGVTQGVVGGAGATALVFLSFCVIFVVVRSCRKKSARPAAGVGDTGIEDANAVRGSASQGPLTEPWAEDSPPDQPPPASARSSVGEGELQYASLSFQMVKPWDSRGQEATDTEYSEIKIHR
In the next test the test system is Trypanosoma cruzi. As to the kind of experiment: Trypanosoma cruzi phosphomannomutase and mannose-1-phosphate guanylyltransferase assay. It counts as functional. The following applies: 10 µM.
Test [5] deals with T2, Arginase-2, mitochondrial (Homo sapiens) (UniProt P78540).
T2 sequence (whole entry): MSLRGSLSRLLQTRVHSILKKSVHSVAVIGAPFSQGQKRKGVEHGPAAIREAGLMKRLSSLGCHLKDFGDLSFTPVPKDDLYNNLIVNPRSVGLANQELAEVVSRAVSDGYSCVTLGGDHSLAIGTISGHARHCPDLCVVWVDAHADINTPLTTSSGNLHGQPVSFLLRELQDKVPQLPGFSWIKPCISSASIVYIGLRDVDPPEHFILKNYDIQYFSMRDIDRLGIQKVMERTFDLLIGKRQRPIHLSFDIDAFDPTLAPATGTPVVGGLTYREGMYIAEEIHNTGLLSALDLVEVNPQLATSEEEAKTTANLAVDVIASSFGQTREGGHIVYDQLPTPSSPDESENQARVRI
As to the kind of experiment: in vitro enzyme assay to detect the production of urea directly proportional to the activity of Arginase II. Also: in the data most compounds retested in dose-response had high values. It is filed as functional. As to conditions: 33.3 µM.

Test [6] has as its target T3, Proteasome subunit beta (Trypanosoma cruzi) (UniProt O96673).
T3 sequence (whole entry): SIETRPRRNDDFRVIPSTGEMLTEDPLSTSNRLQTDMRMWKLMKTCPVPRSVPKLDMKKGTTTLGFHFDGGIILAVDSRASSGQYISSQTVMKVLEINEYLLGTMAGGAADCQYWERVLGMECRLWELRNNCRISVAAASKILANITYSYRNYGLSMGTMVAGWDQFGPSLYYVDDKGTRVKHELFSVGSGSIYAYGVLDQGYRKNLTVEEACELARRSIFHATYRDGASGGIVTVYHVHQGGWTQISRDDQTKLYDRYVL
As to the kind of experiment: Trypanosoma cruzi proteasome chymotrypsin-like activity (TcProtChymo) assay. Also: in the data most compounds retested in dose-response had high values. It counts as functional. As to conditions: 9.37 µM.

For a further test, the species on record is Homo sapiens. Kind of test: To identify inhibition of the IFN signalling (Jak-Stat) pathway via expression of an eGFP reporter gene under the control of an IFN-stimulated response element (ISRE) containing MxA promoter. It counts as functional. As to conditions: 30 µM.
Test [7] has as its target T4, Tyrosyl-tRNA synthetase, putative (Trypanosoma cruzi (strain CL Brener)) (UniProt Q4DSP6).
T4 sequence (whole entry): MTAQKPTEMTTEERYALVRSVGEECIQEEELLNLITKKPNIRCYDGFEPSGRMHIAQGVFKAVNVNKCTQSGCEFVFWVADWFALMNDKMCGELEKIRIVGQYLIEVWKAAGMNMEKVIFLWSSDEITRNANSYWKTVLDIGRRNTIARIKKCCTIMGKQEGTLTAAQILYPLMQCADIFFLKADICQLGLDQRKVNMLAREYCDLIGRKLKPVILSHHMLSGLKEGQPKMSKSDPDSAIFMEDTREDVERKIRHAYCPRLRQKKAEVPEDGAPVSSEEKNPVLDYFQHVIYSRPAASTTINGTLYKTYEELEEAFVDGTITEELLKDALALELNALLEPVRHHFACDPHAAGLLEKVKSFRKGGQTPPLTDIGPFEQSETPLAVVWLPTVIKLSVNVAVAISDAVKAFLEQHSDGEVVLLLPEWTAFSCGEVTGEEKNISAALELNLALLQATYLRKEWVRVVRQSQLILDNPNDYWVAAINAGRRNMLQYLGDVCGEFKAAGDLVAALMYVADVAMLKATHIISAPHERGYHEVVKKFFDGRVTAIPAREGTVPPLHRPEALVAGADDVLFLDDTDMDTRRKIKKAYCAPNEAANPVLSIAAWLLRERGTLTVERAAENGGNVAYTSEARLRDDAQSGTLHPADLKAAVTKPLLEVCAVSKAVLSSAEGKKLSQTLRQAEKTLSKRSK
Kind of test: Trypanosoma cruzi tyrosyl tRNA synthetase (TcYRS) _High Tyrosine SOP. Also: in the data most compounds retested in dose-response had high values. It is filed as functional. As to conditions: 30 µM.

Test [8] addresses T4, Tyrosyl-tRNA synthetase, putative (Trypanosoma cruzi (strain CL Brener)). As to the kind of experiment: Trypanosoma cruzi tyrosyl tRNA synthetase (TcYRS) SOP. The following applies: 30 µM. It is filed as functional.
Test [9] concerns the target Chromo domain-containing protein 1 (Saccharomyces cerevisiae (strain ATCC 204508 / S288c) (Baker's yeast)) (UniProt P32657). Kind of test: ScCHD-1 Enzyme Inhibition Assay. Also: in the data most compounds retested in dose-response had high values. It is filed as functional. As to conditions: 30 µM.

Structures are written as SMILES. For some assays here: Entries with a potency or affinity are not part of this list.

Chain of Protein translocase subunit SecA (Escherichia coli (strain K12)) (P10408 whole entry): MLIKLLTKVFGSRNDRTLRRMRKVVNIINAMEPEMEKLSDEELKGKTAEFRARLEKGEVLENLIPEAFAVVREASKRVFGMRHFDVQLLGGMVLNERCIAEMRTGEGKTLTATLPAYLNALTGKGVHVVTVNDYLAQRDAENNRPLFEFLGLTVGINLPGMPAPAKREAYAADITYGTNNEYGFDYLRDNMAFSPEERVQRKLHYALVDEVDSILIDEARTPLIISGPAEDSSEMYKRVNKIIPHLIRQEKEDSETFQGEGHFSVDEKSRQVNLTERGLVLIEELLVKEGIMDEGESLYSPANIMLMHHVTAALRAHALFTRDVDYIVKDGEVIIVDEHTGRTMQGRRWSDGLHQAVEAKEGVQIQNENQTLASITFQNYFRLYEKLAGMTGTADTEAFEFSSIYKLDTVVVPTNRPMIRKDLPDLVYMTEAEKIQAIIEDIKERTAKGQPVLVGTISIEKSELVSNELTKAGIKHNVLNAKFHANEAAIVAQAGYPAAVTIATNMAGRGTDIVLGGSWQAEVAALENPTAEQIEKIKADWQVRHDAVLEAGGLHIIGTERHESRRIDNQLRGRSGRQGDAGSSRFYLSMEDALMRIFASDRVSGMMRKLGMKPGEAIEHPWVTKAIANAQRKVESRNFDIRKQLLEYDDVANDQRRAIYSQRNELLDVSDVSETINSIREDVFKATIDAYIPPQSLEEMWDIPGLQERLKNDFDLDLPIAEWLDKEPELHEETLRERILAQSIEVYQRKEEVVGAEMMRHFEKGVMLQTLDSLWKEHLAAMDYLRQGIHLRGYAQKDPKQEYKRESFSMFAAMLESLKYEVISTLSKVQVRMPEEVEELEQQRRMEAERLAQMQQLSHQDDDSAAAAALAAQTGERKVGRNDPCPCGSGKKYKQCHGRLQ
Chain of Chromo domain-containing protein 1 (Saccharomyces cerevisiae (strain ATCC 204508 / S288c) (Baker's yeast)) (P32657 whole entry, the tested form may be a part): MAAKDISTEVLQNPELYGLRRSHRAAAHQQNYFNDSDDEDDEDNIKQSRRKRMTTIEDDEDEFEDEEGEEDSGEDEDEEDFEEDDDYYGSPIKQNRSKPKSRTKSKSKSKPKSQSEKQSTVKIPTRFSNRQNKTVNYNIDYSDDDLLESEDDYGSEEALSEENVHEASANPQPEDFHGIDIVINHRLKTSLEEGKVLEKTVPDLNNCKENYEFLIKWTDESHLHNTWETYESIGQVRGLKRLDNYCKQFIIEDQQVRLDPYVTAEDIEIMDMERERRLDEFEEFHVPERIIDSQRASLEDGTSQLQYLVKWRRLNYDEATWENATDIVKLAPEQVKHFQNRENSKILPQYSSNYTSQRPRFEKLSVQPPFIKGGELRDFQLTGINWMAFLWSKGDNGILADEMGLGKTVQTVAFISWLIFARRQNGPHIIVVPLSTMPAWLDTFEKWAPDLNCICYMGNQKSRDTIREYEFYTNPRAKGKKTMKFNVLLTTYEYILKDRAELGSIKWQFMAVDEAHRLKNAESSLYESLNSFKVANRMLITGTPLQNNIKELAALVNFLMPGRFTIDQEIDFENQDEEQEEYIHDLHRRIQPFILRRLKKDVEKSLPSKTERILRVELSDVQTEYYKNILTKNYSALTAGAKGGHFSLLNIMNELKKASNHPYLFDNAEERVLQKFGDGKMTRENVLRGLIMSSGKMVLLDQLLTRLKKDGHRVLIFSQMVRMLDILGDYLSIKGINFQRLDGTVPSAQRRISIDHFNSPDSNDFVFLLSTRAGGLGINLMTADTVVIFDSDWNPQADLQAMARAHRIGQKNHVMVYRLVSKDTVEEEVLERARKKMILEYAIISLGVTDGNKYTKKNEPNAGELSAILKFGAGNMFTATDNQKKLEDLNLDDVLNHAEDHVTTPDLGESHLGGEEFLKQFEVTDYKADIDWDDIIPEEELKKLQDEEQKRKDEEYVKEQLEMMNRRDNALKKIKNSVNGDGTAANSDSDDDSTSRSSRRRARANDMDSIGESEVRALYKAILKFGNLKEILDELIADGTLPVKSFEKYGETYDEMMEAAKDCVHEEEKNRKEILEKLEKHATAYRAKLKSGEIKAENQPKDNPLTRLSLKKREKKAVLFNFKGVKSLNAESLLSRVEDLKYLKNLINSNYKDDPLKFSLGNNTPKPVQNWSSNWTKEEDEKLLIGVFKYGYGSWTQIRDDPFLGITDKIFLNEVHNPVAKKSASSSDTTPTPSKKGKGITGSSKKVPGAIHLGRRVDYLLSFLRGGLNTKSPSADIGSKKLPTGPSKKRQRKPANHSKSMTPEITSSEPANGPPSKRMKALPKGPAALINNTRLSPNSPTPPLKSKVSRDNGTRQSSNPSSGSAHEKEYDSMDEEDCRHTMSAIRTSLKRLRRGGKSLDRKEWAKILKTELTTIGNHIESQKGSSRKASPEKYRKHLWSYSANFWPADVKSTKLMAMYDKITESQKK

With `CN(C)C(=O)[C@H]1C[C@@H]2CN(S(=O)(=O)Cc3ccccc3)C[C@H]1O2`, the Percent Effect in [1] is -2.48%; in test [2] it was 13.3%; in test [3], 5.4%; in test [4], -3.98%; in the test with Trypanosoma cruzi it was -1.38%; in test [5], 3.96%. Besides, the Percent Effect is 7.49% in test [6]; -3.98% in the test listed under Homo sapiens; 5.32% in test [7]; 11.5% in test [8]; -6.01% in test [9].
Take `Cc1nc(C)n(CC2CCCCN2CC(=O)Nc2nncs2)n1` (stereo not given): the Percent Effect in [1] is -8.22%; in test [2], 2.67%; in test [3] it was -1.04%; in test [4], 1.02%; in the test with Trypanosoma cruzi, -2.04%; in [5], 2.6%. Besides, the Percent Effect in [6] is 2.79%; in the test listed under Homo sapiens it was -3.85%; in [7], 2.73%; in [8], 11.1%; in test [9], -5.05%.
Regarding `O=C(COc1cccc(Br)c1)N1CCN(c2nccs2)CC1`, the Percent Effect in test [1] was -4.01%; in [2], 18.7%; in [3], 3.31%; in test [4], 10.4%; in the test on Trypanosoma cruzi, 4.58%; in test [5] it was 47.4%. Besides, the Percent Effect in test [6] was 19.4%; in the test listed under Homo sapiens, 26.2%; in test [7], 3.83%; in test [8], 16.1%; in test [9] it was 84.6%.
For `N#Cc1ccc(CNCC2CCN(CCO)CC2)cc1`, the Percent Effect in test [1] was -1.19%; in test [2], 5.48%; in test [3] it was -0.789%; in test [4], -1.57%; in the test with Trypanosoma cruzi, -7.05%; in test [5], 5%. The Percent Effect in test [6] was 9.58%; in the test listed under Homo sapiens, 11.5%; in test [7], 0%; in test [8] it was 10%; in test [9], -2.99%.
With `CCOc1ccccc1C(CC(=O)Nc1ccccc1F)NC(C)=O` (stereo not given), the Percent Effect in [1] was -4.23%; in [2], 10.5%; in [3], 0.587%; in test [4], 13.4%; with Trypanosoma cruzi it was 2.82%; in [5], -1.92%. The Percent Effect in test [6] was -4.18%; in the test listed under Homo sapiens, -32.5%; in [7] it was 3.43%; in [8], 9.76%; in [9], -4.56%.
As for `CNc1nc(CNC(=O)Nc2cccc(F)c2)cs1`, the Percent Effect in test [1] was -4.85%; in test [2], 8.11%; in test [3], -3.94%; in test [4] it was 12.7%; with Trypanosoma cruzi it was -1.39%; in test [5], -4.99%. Also, the Percent Effect in test [6] amounted to 1.62%; in the test filed under Homo sapiens, 1.99%; in test [7] it was 5.94%; in [8] it was 6.1%; in test [9] it was 8.34%.
With `Cc1ccc(N2CCCN(C(=O)CC3CCCO3)CC2)nn1` (stereo not given), the Percent Effect in [1] is -2.51%; in test [2], 21.6%; in [3], -11.8%; in test [4], 5.27%; in the test on Trypanosoma cruzi it was 3.87%; in [5], -8.82%. Further, the Percent Effect in test [6] is 14.8%; in the test listed under Homo sapiens, 7.13%; in test [7] it was -1.48%; in test [8], 18.5%; in test [9] it was -9.23%.
As to `CCCn1[nH]cc/c1=N\C(=O)CN1CCn2c(nnc2C2CC2)C1`, the Percent Effect in [1] was -2.72%; in test [2], 21.1%; in test [3], -11.3%; in [4], -5.47%; in the test with Trypanosoma cruzi, -4.13%; in [5] it was 3.83%. Moreover, the Percent Effect in test [6] is 16.5%; in the test listed under Homo sapiens, 22.7%; in test [7] it was 5.39%; in test [8], 9.76%; in [9], -10.1%.
As for `Cc1nn(C)c(N(C)C)c1CNCc1cccnc1`, the Percent Effect is -5.22% in [1]; -2.7% in test [2]; -6.42% in test [3]; -9.25% in [4]; -5.38% with Trypanosoma cruzi; -1.74% in [5]. Also, the Percent Effect in [6] was 12.4%; in the test listed under Homo sapiens, -10.3%; in test [7], -4.3%; in [8] it was -6.17%; in test [9], -0.598%.
Take `Cc1ccccc1S(=O)(=O)NC(=O)CSc1ccc2c(c1)OCCO2`: the Percent Effect in [1] is -0.381%; in test [2], 1.39%; in test [3] it was -0.933%; in [4], -9.91%; in the test with Trypanosoma cruzi, -3.21%; in [5], 0%. Besides, the Percent Effect in [6] is 10%; in the test listed under Homo sapiens, 1.45%; in test [7], -11.6%; in test [8], -7.69%; in [9] it was 0.792%.
